Data taken from PubChem BioAssay (Tox21).
Values without a mark were called inactive. Records with an inconclusive call do not appear. A call without a number means that no potency is given here. Calls of active or inactive are those of the source. Unless noted, the call rests on the fitted dose curve; in most records, active means well fitted curve in the direction sought with a large enough effect in the repeat runs; inconclusive means weak or mixed curves; inactive means no such curve, though single readings can be large; an effect the other way counts as inactive or inconclusive.

Experiments:
[1] = qHTS assay to identify small molecule agonists of the estrogen receptor alpha (ER-alpha) signaling pathway in the presence of an antagonist - cell viability counter screen (AID 1259386);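 further: series mostly up to about 92 µM; cells exposed to compounds for 22 h at 37 °C before the viability read; nearly all actives have a fitted effect of over 30% in size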
Procedure, shortened: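 VM7Luc4E2, stripped-serum pre-culture 5 d; 24hr plating; +ICI-182,780 10.0nM final; cpds 15 conc, 22hr, 37C/5% CO2; CellTiter-Fluor added at 21hr, fluorescence 1hr later.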

[2] = target: Progesterone receptor (Homo sapiens) (UniProt P06401); assay: qHTS assay to identify small molecule agonists of the progesterone receptor (PR) signaling pathway (AID 1346784; calls by dose curve; further: nearly all actives have a fitted effect of over 30% in size; further: potency means the concentration at half of the fitted maximal effect)
Procedure, shortened: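 HEK 293T PR-UAS-bla reporter cells, 2% charcoal-stripped FBS; 6 hr settle at 37C/5% CO2, compound (DMSO) 16 hr, LiveBLAzer B/G FRET substrate 2 hr RT, fluorescence intensity read.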

[3] = target: Progesterone receptor (Homo sapiens) (UniProt P06401); assay: qHTS assay to identify small molecule antagonists of the progesterone receptor (PR) signaling pathway (AID 1346795; active means well fitted inhibition curve with a large enough effect in the signal ratio in the repeat runs, not every such curve was filed as active; the % refers to the signal ratio)
Procedure, shortened: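 Beta-lactamase reporter, HEK293T PR-UAS-bla line; 2% charcoal-stripped FBS; 6 hr pre-incubation, 37C/5% CO2. Compound + R5020 1 nM final, 16 hr. LiveBLAzer B/G FRET substrate, 2 hr RT; fluorescence intensity read.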

[4] = qHTS assay to identify small molecule antagonists of the progesterone receptor (PR) signaling pathway - cell viability counter screen (AID 1346798); further: series mostly up to about 92 µM; nearly all actives have a fitted effect of over 50% in size
Procedure, shortened: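 Luminescence readout (CellTiter-Glo, 30 min, RT) of viability in PR-UAS-bla HEK293T cells exposed to compound and R5020 agonist for 16 hr at 37C, 5% CO2; run in the same wells as the beta-lactamase reporter read.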

[5] = qHTS assay to identify small molecule agonists of the progesterone receptor (PR) signaling pathway - cell viability counter screen (AID 1346799; calls by dose curve; further: nearly all actives have a fitted effect of over 45% in size)
Procedure, shortened: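 HEK293T PR-UAS-bla, 3,000 cells/well, 2% charcoal-stripped FBS; 6 h settle, compound 16 h at 37C/5% CO2; LiveBLAzer 2 h RT, then CellTiter-Glo 30 min RT, luminescence read.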

[6] = qHTS assay to identify small molecule antagonists of the TGF-beta/Smad signaling pathway - cell viability counter screen (AID 1346824); further: nearly all actives have a fitted effect of over 50% in size
Procedure, shortened: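 Cytotoxicity counter-screen run in the same wells as the beta-lactamase Smad reporter read: CellTiter-Glo luminescence after 30 min at room temperature. HEK 293T SBE-bla cells had 5 hr compound exposure at 37 C with TGF-beta1 (0.25 ng/mL stock).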

[7] = qHTS assay to identify small molecule agonists of the TGF-beta/Smad signaling pathway - cell viability counter screen (AID 1346829); further: top concentration of the series differs between compounds; nearly all actives have a fitted effect of over 45% in size
Procedure, shortened: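 CellTiter-Glo luminescence readout; SBE-bla HEK 293T cells, overnight plating, compound 5 hr at 37 C/5% CO2, then bla substrate 2 hr RT, then CellTiter-Glo 30 min RT.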

[8] = qHTS assay to identify small molecule agonists of the TGF-beta/Smad signaling pathway (AID 1346859; active means well fitted activation curve with a large enough effect in the signal ratio in the repeat runs, not every such curve was filed as active; the % refers to the signal ratio; further: series mostly up to about 77 µM)
Procedure, shortened: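 Read-out: fluorescence at 460 and 530 nm (405 nm excitation) after a 2 hr room-temperature incubation with beta-lactamase FRET substrate. SBE-bla HEK 293T cells had been treated with test compounds for 5 hr at 37 C.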

[9] = target: Thyrotropin-releasing hormone receptor (Homo sapiens) (UniProt P34981); assay: qHTS assay to identify small molecule antagonists of the thyrotropin-releasing hormone receptor (TRHR) signaling pathway (AID 1346877; active means well fitted inhibition curve with a large enough effect in the repeat runs, not every such curve was filed as active; further: series mostly up to about 51 µM)
Procedure, shortened: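 Intracellular calcium fluorescence, read kinetically every second over 3 min, reports TRH-evoked signalling in HEK293 cells carrying TRHR. Test compounds were added 5 min ahead of a 1 nM TRH challenge.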

[10] = target: Thyrotropin-releasing hormone receptor (Homo sapiens) (UniProt P34981); assay: qHTS assay to identify small molecule agonists of the thyrotropin-releasing hormone receptor (TRHR) signaling pathway (AID 1346891; calls by dose curve;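 further: HEK293 cells expressing TRHR with calcium dye readout; series mostly up to about 58 µM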)
Procedure, shortened: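 HEK293/TRHR cells, 1500 per well, 18 h 37 °C; Ca dye 2 h 37 °C; pin-tool compound addition (agonist mode); kinetic fluorescence 3 min, 1 s reads; 15 concentrations, triplicate.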

Sequence of Thyrotropin-releasing hormone receptor (Homo sapiens) (P34981 whole entry, looked up): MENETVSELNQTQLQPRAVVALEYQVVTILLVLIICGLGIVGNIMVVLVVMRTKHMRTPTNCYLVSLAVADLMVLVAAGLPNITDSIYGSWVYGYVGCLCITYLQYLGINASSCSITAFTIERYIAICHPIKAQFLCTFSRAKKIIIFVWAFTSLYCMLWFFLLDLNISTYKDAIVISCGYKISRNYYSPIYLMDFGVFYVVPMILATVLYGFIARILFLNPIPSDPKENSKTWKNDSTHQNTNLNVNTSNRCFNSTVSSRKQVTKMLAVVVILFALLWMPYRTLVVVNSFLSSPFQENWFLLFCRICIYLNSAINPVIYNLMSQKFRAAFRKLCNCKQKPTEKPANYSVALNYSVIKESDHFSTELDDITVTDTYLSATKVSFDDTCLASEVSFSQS
Sequence of Progesterone receptor (Homo sapiens) (P06401 whole entry, looked up): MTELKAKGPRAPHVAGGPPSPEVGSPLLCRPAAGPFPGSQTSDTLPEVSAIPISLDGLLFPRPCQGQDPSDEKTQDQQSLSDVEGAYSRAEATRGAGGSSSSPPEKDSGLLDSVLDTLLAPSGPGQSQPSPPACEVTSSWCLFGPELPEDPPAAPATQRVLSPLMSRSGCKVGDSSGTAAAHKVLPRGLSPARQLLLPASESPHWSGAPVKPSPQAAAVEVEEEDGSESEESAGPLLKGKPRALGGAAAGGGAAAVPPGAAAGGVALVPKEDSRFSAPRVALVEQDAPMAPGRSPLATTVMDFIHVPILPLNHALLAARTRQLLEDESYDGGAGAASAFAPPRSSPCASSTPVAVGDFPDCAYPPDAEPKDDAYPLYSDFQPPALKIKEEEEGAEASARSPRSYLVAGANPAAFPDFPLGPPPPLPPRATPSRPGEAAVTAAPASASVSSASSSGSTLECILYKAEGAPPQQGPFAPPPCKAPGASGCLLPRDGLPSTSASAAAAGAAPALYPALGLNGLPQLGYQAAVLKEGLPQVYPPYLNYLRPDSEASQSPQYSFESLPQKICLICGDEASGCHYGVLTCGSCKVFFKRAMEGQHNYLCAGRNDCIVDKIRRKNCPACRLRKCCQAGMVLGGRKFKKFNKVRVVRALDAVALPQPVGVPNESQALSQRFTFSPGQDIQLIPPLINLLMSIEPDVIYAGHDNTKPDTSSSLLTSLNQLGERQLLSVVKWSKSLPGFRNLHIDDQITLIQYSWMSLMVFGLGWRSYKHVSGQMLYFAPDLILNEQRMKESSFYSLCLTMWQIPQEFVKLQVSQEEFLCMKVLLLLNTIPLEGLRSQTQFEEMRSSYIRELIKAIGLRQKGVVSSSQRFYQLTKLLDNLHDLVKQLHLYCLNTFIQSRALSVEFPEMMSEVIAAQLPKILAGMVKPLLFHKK

| SMILES | Potency [1] | Potency [2] | Potency [3] | Potency [4] | Potency [5] | outcome [6] | Potency [7] | Potency [8] | outcome [9] | outcome [10] |
| --- | --- | --- | --- | --- | --- | --- | --- | --- | --- | --- |
| O=C(O)CO | inactive | inactive | inactive | inactive | inactive | inactive | inactive | inactive | inactive | inactive |
| C=CC(=O)NC(C)C | inactive | inactive | inactive | inactive | inactive | inactive | inactive | inactive |  |  |
| CC(O)Cn1cnc2c1c(=O)n(C)c(=O)n2C (configuration not stated) | inactive | inactive | inactive | inactive | inactive | inactive | inactive | inactive | inactive | inactive |
| CC(C)(C)NCC(O)COc1cccc2c1C[C@H](O)[C@H](O)C2 (some centres not stated) | inactive | inactive | inactive | inactive | inactive | inactive | inactive | inactive |  |  |
| CCOC(=O)C(C)O (configuration not stated) | inactive | inactive | inactive | inactive | inactive | inactive | inactive | inactive |  |  |
| COC(OC)OC | inactive | inactive | inactive | inactive | inactive | inactive | inactive | inactive |  |  |
| FC(F)(F)C(F)(F)C(F)(F)C(F)(F)CCI | inactive | inactive | inactive | inactive | inactive | inactive | inactive | inactive | inactive | inactive |
| CC(=O)NCCO | inactive | inactive | inactive | inactive | inactive | inactive | inactive | inactive |  |  |
| CC(C)COC(=O)COc1cc(Cl)c(Cl)cc1Cl | inactive | inactive | inactive | inactive | inactive | inactive | inactive | inactive | inactive | inactive |
| CC(C)c1ccc(C#N)cc1 | inactive | inactive | inactive | inactive | inactive | inactive | inactive | inactive | inactive | inactive |
| C=Cc1ccc(OC(C)=O)cc1 | inactive | inactive | inactive | inactive | inactive | inactive | inactive | inactive |  |  |
| CC[C@@H](CO)NCCN[C@@H](CC)CO | inactive | inactive | inactive | inactive | inactive | inactive | inactive | inactive |  |  |
| CCOCCC(=O)OCC | inactive | inactive | inactive | inactive | inactive | inactive | inactive | inactive | inactive | inactive |
| CC/C=C\C/C=C\C/C=C\CCCCCCCC(=O)OCC | inactive | inactive | inactive | inactive | inactive | inactive | inactive | inactive | inactive | inactive |
| CC(C)CC(O)CC(C)C | inactive | inactive | inactive | inactive | inactive | inactive | inactive | inactive |  | inactive |
| Nc1ccc(F)cc1 | inactive | 28.5 µM (active) | inactive | inactive | inactive | inactive | inactive | inactive | inactive | inactive |
| O=C(O)c1cccc(C[C@@H]2COc3ccc(OCc4nc5cc(F)ccc5s4)cc3[C@@H]2O)c1 | inactive | inactive | inactive | inactive | inactive | inactive | inactive | inactive |  | inactive |
| CCN(CC)CCNC(=O)c1cc(Cl)c(N)cc1OC | inactive | inactive | inactive | inactive | inactive | inactive | inactive | inactive | inactive | inactive |
| O=NN(CCCl)C(=O)NCCCl | inactive | inactive | inactive | inactive | inactive | inactive | inactive | inactive | inactive | inactive |
| Cc1cc(CCC(=O)OCCOCCOCCOC(=O)CCc2cc(C)c(O)c(C(C)(C)C)c2)cc(C(C)(C)C)c1O | inactive | inactive | inactive | inactive | inactive | inactive | inactive | inactive | inactive | inactive |
| CCc1ccc(C)cc1 | inactive | inactive | inactive | inactive | inactive | inactive | inactive | inactive |  | inactive |
| CCCCCc1ccco1 | inactive | inactive | inactive | inactive | inactive | inactive | inactive | inactive | inactive | inactive |
| COc1ccc(C(=O)NCc2ccc(OCCN(C)C)cc2)cc1OC | inactive | inactive | inactive | inactive | inactive | inactive | inactive | inactive |  | inactive |
| Cc1c[nH]c2ccccc12 | inactive | inactive | inactive | inactive | inactive | inactive | inactive | inactive | inactive | inactive |
| CC(=O)OCC(C)C | inactive | inactive | inactive | inactive | inactive | inactive | inactive | inactive | inactive | inactive |
